{"source": "paper PMC7862700", "about": "“An all-to-all approach to the identification of sequence-specific readers for epigenetic DNA modifications on cytosine”", "test_in_all_cases": "DAPPL (digital affinity profiling via proximity ligation, sequencing); 10 mM Tris-HCl pH 7.5, 50 mM NaCl, 1 mM DTT, 4% glycerol, room temperature, 30 min; GST-TFs on glutathione beads, 16-mer random dsDNA library, 0.1% formaldehyde crosslink after washing; high values mean tight binding", "conditions_in_all_cases": "protein: recombinant; tags: N-terminal GST; dsDNA, one strand shown", "key": {"ELK4": {"biological_target": "T1, ELK4 (Homo sapiens, UniProt P28324-2 1-405)", "T1 sequence": "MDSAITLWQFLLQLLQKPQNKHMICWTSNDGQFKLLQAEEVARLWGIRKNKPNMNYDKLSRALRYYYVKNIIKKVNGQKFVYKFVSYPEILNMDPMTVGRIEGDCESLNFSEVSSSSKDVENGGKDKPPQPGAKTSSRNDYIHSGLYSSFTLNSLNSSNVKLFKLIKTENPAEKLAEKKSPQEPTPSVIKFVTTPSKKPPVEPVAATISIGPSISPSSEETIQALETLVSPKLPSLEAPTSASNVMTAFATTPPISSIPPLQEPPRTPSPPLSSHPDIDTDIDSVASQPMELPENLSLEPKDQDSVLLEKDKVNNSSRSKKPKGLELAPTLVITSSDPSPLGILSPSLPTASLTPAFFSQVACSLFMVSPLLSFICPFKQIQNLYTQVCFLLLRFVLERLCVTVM", "in_short": "(§1)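 GST fusions of human transcription factors were expressed in yeast and captured with glutathione beads. Once given DNA barcodes and pooled alongside a tag-only sample, they were incubated for 30 min at room temperature with 200 nmole of a random double-stranded 16-mer DNA library in Tris/NaCl/DTT/glycerol buffer, then washed, crosslinked (0.1% formaldehyde), proximity-ligated, PCR-amplified and sequenced on an Illumina NextSeq500. The binding signal of each hexamer is its read frequency for a factor divided by its frequency for the tag-only sample.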"}, "ELF3": {"biological_target": "T2, ELF3 (Homo sapiens, UniProt P78545 1-371)", "T2 sequence": "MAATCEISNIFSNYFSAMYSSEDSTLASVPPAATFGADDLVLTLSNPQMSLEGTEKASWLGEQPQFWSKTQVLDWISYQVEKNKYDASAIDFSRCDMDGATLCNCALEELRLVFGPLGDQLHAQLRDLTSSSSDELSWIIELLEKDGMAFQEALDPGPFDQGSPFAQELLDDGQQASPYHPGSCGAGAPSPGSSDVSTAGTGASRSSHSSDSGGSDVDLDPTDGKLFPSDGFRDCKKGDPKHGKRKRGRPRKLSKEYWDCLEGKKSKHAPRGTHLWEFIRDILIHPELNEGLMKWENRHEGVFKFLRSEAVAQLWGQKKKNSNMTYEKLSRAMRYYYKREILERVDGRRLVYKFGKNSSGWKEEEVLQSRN", "in_short": "as §1"}, "ETV1": {"biological_target": "ETV1 (Homo sapiens, UniProt P50549 1-477)", "sequence (P50549 whole entry)": "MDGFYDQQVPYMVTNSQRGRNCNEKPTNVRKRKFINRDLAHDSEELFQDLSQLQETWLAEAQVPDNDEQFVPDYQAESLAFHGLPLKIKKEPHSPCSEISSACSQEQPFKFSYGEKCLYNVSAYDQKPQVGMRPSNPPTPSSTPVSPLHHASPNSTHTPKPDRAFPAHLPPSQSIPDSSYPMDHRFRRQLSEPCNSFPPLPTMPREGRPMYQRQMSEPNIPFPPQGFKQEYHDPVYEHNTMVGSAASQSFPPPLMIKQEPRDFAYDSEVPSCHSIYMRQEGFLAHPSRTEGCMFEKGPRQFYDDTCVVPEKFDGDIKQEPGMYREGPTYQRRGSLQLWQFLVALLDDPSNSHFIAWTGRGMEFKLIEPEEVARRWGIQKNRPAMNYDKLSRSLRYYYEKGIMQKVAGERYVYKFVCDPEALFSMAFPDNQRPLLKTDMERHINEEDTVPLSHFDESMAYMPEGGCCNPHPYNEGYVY", "in_short": "as §1"}, "ERF": {"biological_target": "T3, ERF (Homo sapiens, UniProt P50548 1-548)", "T3 sequence": "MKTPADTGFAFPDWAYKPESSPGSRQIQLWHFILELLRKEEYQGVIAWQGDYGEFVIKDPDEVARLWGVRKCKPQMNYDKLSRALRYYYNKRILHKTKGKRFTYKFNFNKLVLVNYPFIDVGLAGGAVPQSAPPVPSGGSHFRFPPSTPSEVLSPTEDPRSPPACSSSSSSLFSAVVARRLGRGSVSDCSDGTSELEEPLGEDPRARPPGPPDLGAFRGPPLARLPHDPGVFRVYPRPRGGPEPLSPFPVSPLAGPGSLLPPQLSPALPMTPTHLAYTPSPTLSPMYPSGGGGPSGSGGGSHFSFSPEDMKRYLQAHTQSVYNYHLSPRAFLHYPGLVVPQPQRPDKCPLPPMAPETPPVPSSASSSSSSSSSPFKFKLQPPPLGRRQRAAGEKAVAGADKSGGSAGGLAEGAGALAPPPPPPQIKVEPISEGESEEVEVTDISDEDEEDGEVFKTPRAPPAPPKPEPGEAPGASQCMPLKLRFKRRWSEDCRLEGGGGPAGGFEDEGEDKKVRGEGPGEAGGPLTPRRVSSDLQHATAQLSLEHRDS", "in_short": "as §1"}, "ETV3L": {"biological_target": "T4, ETV3L (Homo sapiens, UniProt Q6ZN32 1-361)", "T4 sequence": "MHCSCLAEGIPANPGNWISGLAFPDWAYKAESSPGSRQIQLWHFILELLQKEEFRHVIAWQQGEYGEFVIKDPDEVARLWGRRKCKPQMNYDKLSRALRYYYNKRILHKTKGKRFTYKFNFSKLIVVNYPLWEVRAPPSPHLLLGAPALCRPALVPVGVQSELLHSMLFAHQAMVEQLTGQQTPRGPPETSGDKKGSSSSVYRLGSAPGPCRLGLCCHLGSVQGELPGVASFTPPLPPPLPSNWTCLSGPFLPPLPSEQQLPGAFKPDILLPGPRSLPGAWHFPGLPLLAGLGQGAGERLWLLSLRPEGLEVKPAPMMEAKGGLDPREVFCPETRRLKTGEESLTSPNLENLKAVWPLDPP", "in_short": "as §1"}, "ETS2": {"biological_target": "T5, ETS2 (Homo sapiens, UniProt P15036 1-469)", "T5 sequence": "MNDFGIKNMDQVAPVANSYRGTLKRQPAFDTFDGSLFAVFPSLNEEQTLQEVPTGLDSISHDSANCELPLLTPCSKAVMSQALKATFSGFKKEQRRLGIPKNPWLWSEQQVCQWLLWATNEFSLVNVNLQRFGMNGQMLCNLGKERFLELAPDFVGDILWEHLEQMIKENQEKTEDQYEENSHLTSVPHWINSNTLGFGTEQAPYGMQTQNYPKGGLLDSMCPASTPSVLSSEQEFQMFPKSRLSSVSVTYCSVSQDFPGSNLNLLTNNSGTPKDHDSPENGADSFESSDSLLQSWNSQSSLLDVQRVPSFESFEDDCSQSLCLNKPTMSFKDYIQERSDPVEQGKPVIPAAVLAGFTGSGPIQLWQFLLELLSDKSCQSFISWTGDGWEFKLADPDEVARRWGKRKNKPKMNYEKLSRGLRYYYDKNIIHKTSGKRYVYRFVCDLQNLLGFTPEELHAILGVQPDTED", "in_short": "as §1"}, "SPDEF": {"biological_target": "T6, SPDEF (Homo sapiens, UniProt O95238 1-335)", "T6 sequence": "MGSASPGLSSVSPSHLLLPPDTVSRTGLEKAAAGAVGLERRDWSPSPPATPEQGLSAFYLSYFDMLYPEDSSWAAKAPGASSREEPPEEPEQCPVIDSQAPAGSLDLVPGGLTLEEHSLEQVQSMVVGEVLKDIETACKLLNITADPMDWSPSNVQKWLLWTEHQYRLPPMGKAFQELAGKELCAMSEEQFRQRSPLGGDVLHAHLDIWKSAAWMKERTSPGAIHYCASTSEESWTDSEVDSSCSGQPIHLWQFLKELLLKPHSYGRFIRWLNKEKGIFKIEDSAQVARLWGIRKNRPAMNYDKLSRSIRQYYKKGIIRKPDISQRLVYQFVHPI", "in_short": "as §1"}, "ETV7": {"biological_target": "T7, ETV7 (Homo sapiens, UniProt Q9Y603 1-341)", "T7 sequence": "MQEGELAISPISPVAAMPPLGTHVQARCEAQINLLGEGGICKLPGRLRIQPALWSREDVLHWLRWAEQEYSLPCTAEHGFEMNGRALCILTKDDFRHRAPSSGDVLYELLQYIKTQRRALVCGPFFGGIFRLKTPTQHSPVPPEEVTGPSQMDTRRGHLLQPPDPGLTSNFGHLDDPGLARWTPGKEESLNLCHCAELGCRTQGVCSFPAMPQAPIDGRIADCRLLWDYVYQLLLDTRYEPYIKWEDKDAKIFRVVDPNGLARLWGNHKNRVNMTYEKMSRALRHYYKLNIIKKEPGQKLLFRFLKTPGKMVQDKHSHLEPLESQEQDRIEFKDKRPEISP", "in_short": "as §1"}, "ETV3": {"biological_target": "T8, ETV3 (Homo sapiens, UniProt P41162-2 1-143)", "T8 sequence": "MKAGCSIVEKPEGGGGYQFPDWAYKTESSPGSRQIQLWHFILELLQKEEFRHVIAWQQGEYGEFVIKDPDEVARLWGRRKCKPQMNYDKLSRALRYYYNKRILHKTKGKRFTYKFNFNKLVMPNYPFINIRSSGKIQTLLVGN", "in_short": "as §1"}, "ETV6": {"biological_target": "ETV6 (Homo sapiens, UniProt P41212 1-452)", "sequence (P41212 whole entry)": "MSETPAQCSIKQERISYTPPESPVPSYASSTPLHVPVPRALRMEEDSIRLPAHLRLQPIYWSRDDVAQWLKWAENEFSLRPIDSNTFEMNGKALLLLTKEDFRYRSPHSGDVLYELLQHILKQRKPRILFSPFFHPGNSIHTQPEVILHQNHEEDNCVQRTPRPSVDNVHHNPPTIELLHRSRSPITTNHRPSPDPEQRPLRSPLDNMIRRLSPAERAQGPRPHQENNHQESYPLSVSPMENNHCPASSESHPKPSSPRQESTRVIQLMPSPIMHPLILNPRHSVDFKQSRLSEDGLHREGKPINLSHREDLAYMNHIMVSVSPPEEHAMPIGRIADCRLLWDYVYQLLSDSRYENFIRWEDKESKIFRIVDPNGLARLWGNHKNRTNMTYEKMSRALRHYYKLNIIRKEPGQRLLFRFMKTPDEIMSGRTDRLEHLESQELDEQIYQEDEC", "in_short": "as §1"}}, "data": [{"sequence": "GGACTT", "values": [{"measurement": "binding signal", "setting": "ELK4", "value": "1.08 fold enrichment (6-mer frequency, TF over GST control)"}, {"measurement": "binding signal", "setting": "ELF3", "value": "1.06 fold enrichment (6-mer frequency, TF over GST control)"}, {"measurement": "binding signal", "setting": "ETV1", "value": "1.22 fold enrichment (6-mer frequency, TF over GST control)"}, {"measurement": "binding signal", "setting": "ERF", "value": "1.01 fold enrichment (6-mer frequency, TF over GST control)"}, {"measurement": "binding signal", "setting": "ETV3L", "value": "1.1 fold enrichment (6-mer frequency, TF over GST control)"}, {"measurement": "binding signal", "setting": "ETS2", "value": "1.13 fold enrichment (6-mer frequency, TF over GST control)"}, {"measurement": "binding signal", "setting": "SPDEF", "value": "1.08 fold enrichment (6-mer frequency, TF over GST control)"}, {"measurement": "binding signal", "setting": "ETV7", "value": "1.13 fold enrichment (6-mer frequency, TF over GST control)"}, {"measurement": "binding signal", "setting": "ETV3", "value": "1.27 fold enrichment (6-mer frequency, TF over GST control)"}, {"measurement": "binding signal", "setting": "ETV6", "value": "1.13 fold enrichment (6-mer frequency, TF over GST control)"}]}]}
